Shown are actives, neighbours in structure and some others; about 1.3% of the full set was active somewhere.
MCL1-BIM inh – inhibitors of MCL1 binding to BIM-BH3, primary screen, biochemical, fluorescence polarization. Induced myeloid leukemia cell differentiation protein Mcl-1 (Homo sapiens), Q07820. GST-MCL1 / FITC-Bim-BH3 fluorescence polarization. inhibition, % at 10.9 µM. 320,000 tested, 0.68% active;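 active means inhibition above the mean inhibition of all tested compounds plus 3 SD, set per campaign, cut at about 40% in these data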;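 further: higher means more loss of mP so more displacement of Bim peptide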
MEX-5 binding – MEX-5 zinc finger RNA-binding disruptors – biochemical, C. elegans, fluorescence polarization, MLPCN library, primary screen | Zinc finger protein mex-5 (Caenorhabditis elegans), Q9XUB2 | MEX-5/FITC-TCR2 RNA binding; active compounds read low | activity score (negative = inhibition of binding), % at 10 µM | 300,000 tested, 0.38% active | AID 1832, 2009;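 active means inhibition past about -25% in most replicates, and total fluorescence under double the plate's negative control median, limit read from the data; inconclusive means replicates evenly split on the limit, or fluorescence at least double controls; inactive means too little inhibition in most replicates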
EBV gp42 block – Epstein-Barr virus gp42 inhibitors, primary screen, biochemical, uHTS, fluorescence polarization | 220,000 tested, 0.42% active | Glycoprotein 42 (Epstein-Barr virus (strain AG876)), Q1HVG2 | Fluorescence polarization binding assay, mP read-out | AID 1085, 2008 | inhibition, % (tested at 21.74 µM); in the data active means inhibition above about 50%
Target sequence (Q1HVG2 whole entry, looked up): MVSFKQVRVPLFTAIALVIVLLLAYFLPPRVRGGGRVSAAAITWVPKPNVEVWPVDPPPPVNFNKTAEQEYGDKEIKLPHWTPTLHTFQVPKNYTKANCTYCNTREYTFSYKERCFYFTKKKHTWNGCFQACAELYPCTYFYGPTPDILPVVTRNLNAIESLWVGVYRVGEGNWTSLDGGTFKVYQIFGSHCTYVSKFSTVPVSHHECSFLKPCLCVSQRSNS
BCLXL inh – inhibitors of human Bcl-xL, primary screen, biochemical, fluorescence polarization, HTS; Bcl-2-like protein 1 (Homo sapiens), Q07817; GST-Bcl-xL / FITC-Bim BH3 peptide fluorescence polarization; inhibition, % at 10.9 µM; 320,000 tested, 0.7% active;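 active means inhibition above the mean of all tested compounds plus 3 SD, cutoff set per campaign, cut at about 30% in these data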;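 further: inhibitors lower millipolarization by displacing the labeled peptide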
GLD-1 RNA inh – GLD-1/TGE RNA complex disruptors, primary screen, biochemical, fluorescence polarization. 320,000 tested, 0.44% active. inhibition, % at 5.96 µM. Female germline-specific tumor suppressor gld-1 (Caenorhabditis elegans), Q17339. purified GLD-1 + fluorescein TGE RNA;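 active means percent inhibition above a per-plate cutoff, the plate mean of test compounds plus 3 SD, cut at about 30% in these data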
Bcl-xL conf – Bcl-xL inhibitors blocking Bim BH3 binding, confirmation, counter-screen for MCL1 inhibitor project, biochemical, fluorescence polarization | shares compounds with MCL1-BIM inh | GST-Bcl-xL / FITC-Bim BH3 peptide FP binding | inhibition, % at 10.9 µM | 1,700 tested, 54% active | AID 2166, 2009;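 active means inhibition above a cutoff equal to the mean inhibition of all tested compounds plus 3 SD, cut at about 30% in these data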
MCL1 BIM confirm – inhibitors of MCL1 binding to BIM-BH3, confirmation, biochemical, fluorescence polarization, triplicate; shares compounds with MCL1-BIM inh; GST-MCL1 / FITC-Bim-BH3 fluorescence polarization; inhibition, % at 10.9 µM; 1,700 tested, 61% active; AID 2168, 2009;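 active means inhibition above the average of all tested compounds plus 3 SD, cut at about 40% in these data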
Hits are given with their value; n = inactive; u = inconclusive; x = no result shown.

SMILES	MCL1-BIM inh	MEX-5 binding	EBV gp42 block	BCLXL inh	GLD-1 RNA inh	Bcl-xL conf	MCL1 BIM confirm
Cc1ccc(/C=c2\sc3nc(-c4ccco4)nn3c2=O)o1	58	n	n	n	n	45	72
COC(=O)c1ccccc1NC1=C/C(=N\S(=O)(=O)c2cccs2)c2ccccc2C1=O	n	n	n	n	n	x	x
NC(=O)c1cccnc1Oc1ccc(Cl)cc1Cl	54	n	n	n	n	n	n
O=C1C2C(C(=O)N1/N=C/c1cc([N+](=O)[O-])c(O)cc1O)C1C=CC2C12CC2 (centres undefined)	48	n	n	n	n	n	59
COc1ccc(NC(=O)Nc2ccc([N+](=O)[O-])cc2)cn1	71	n	x	68	46	38	53
COc1ccc(C(=O)Nc2ccc(NC(=O)c3ccccc3)cc2)cc1S(=O)(=O)N1CCOCC1	n	n	x	n	n	x	x
Oc1cccc(C=Nc2cccc3ccccc23)c1O	66	n	x	38	n	31	52
O=C(CSc1nnc(-c2ccncc2)n1CC1CCCO1)Nc1cccc(O)c1 (centres undefined)	n	n	n	n	n	x	x
CCN(CC)c1nc(C)c2c(c1C#N)CC(C)(C)OC2	n	n	n	n	n	x	x
O=C1c2ccccc2-c2onc3ccc(Oc4ccccc4)c1c23	61	n	n	63	37	n	n
Nc1cccc2cc(-c3ccccc3)oc12	n	x	x	n	n	x	x
CCOc1cc(/C=N/NC(=O)C(N)=O)cc(Br)c1O	n	n	n	n	n	x	x
CCN1CCN(c2cc(N3CCN(C(=O)c4ccco4)CC3)c3c4c(onc24)-c2ccccc2C3=O)CC1	103	n	x	92	n	52	n
CCCN1CCc2c(sc(NC(=S)NC(=O)c3ccccc3)c2C#N)C1	n	n	n	n	n	x	x
COc1ccc(NC(=O)c2ccc(NC(=O)c3nc4nccc(C)n4n3)cc2)cc1	x	x	x	x	n	x	x
Cc1ccc(S(=O)(=O)N2CCC(=O)N(C(COCc3ccc(Cl)cc3)Cc3ccccc3)CC2)cc1 (centres undefined)	n	n	n	n	n	x	x
c1ccc(-[n+]2nc(Nc3cccc4ccccc34)sc2-c2c3ccccc3cc3ccccc23)cc1	n	x	x	n	n	x	x
O=[N+]([O-])c1ccc(Nc2nc(NC3CCCCC3)nc(N3CCCC3)n2)cc1	n	n	n	n	n	x	x
Cc1ccc(-c2nn(-c3ccccc3)cc2/C=C2\SC(=S)N(CC(=O)O)C2=O)cc1	70	n	n	n	n	n	n
CN1C(=O)c2ccccc2OC1(C)Cc1ccccc1 (centres undefined)	n	n	n	n	n	x	x
CCN1CCc2c(sc(N)c2C#N)C1	59	n	n	58	n	47	40
O=C(CSc1nnc(SCc2ccccc2)s1)N/N=C/C=C/c1ccco1	58	n	68	n	n	n	67
COc1ccc(/C=C/C(=O)NC(=S)Nc2cc([N+](=O)[O-])ccc2O)cc1OC	41	n	n	n	n	n	n
CCN(c1ccc(NC(=O)c2ccc(N3CCCC3=O)cc2)cc1)C(C)C	n	n	x	n	n	x	x
COc1ccc(NC(=O)/C=C/c2ccco2)cn1	n	n	n	n	n	x	x
O=c1c2ccccc2[nH]c2ccc(O)cc12	89	n	x	74	108	98	145
CNc1ccc(Br)cc(C(=O)/C=C/c2ccc3c(c2)OCO3)c1=O	49	n	n	n	n	n	n
N#Cc1c(-c2ccc(Cl)cc2)cc(-c2cccs2)nc1SCC(=O)O	73	n	x	50	n	37	53
CN(C)c1ccc(/C=C/c2cc[n+]([O-])cc2)cc1	109	u	n	101	52	89	100
COc1ccc2nc(N3C(=O)C(O)=C(C(=O)c4ccco4)C3c3ccccc3OC)sc2c1 (centres undefined)	n	n	x	n	n	x	x

High-throughput results deposited in PubChem BioAssay by several laboratories.
